Data on 9 molecules can be found in PubChem BioAssay (NCI).

Common to all, as to assay: NCI-60 one-dose screen, 48 h (100 = growth as untreated, 0 = no growth, -100 = all killed)
What all share (settings): 10 µM unless noted

Experiment [1] deals with NCI-H23 lung.
Experiment [2] relates to NCI-H226 lung.
Experiment [3] deals with NCI-H322M lung.
For experiment [4], the system named is HOP-62 NSCLC.
The test system of experiment [5] is NCI-H460 lung.
The test system of experiment [6] is NCI-H522 lung.
Experiment [7] deals with 786-0 renal.
The subject of experiment [8] is COLO 205 colon.
The test system of experiment [9] is DU-145 prostate.
For experiment [10], the system named is K-562 leukemia.
The test system of experiment [11] is MALME-3M melanoma.
For experiment [12], the system named is MDA-MB-231 breast.
The subject of experiment [13] is RXF 393 renal.
Experiment [14] has as its system SF-268 CNS.
In experiment [15] the test system is SF-295 CNS.
The subject of experiment [16] is SF-539 CNS.
Experiment [17] relates to M14 melanoma.
The test system of experiment [18] is HCT-15 colon.
Experiment [19] has as its system A549/ATCC NSCLC.
For experiment [20], the system named is UACC-257 melanoma.

Molecules are shown by their SMILES. Compounds without any hit were thinned out: in the full panel of roughly 83,000, 20% have a hit.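 Results are percent growth after 48 hours of single-concentration exposure. 100 means growth as in untreated cells, lower positive values show inhibition; negative values down to -100 show cell death.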 Values without a mark were called inactive. The source made the active and inactive calls. Rule for the calls: active = growth percent below 10; inactive = the rest.

Consider `COc1ccc(/C=N/NC(=O)c2ccc(S(C)(=O)=O)cc2)cc1OC`, for which the growth is 102% in experiment [1]; 93.5% in experiment [2]; 92.1% in experiment [3]; 97.2% in [4]; 109% in experiment [5]; 84.4% in [6]. Moreover, the growth in experiment [7] is 99.5%; in experiment [8] it was 107%; in experiment [9] it was 99.8%; in experiment [10], 80.9%; in experiment [11], 107%; in experiment [12], 106%. In addition, the growth in experiment [13] was 104%; in [14], 102%; in experiment [15], 100%; in [16], 105%; in experiment [17] it was 99.4%; in experiment [18], 102%.
Turning to `Cn1c(=O)c2nc(SCc3ccccc3)n(C)c2n(C)c1=O`, the growth was 108% in [1]; 102% in experiment [2]; 109% in experiment [3]; 107% in experiment [4]; 109% in [5]; 99.2% in experiment [19]. In addition, the growth in [7] was 109%; in [8], 104%; in [9], 117%; in [10], 103%; in [11], 143%; in [12], 97.7%. Further, the growth in experiment [13] is 112%; in [14], 106%; in experiment [15], 117%; in [16], 101%; in [20] it was 111%; in [17] it was 107%. The growth in experiment [18] was 98.8%.
`CC(C)COCC(CN(Cc1ccccc1)c1ccccc1)N1CCCC1` (stereo not given): the growth in experiment [1] was 60.7%; in experiment [2], 65.8%; in experiment [3], 78.8%; in [4], 71.3%; in experiment [5], 43.8%; in [6] it was 32.1%. Further, the growth in experiment [7] was 68.2%; in experiment [8], 40.1%; in [9] it was 70%; in experiment [10], 31.3%; in experiment [11], 84.3%; in [12] it was 29.5%. The growth in [14] is 71.5%; in [15] it was 63.6%; in experiment [16] it was 78.5%; in experiment [17] it was 51.9%; in [18] it was 55.7%.
As for `C=CCCCCCCCCC(=O)[O][Sn]([CH2]CCC)([CH2]CCC)[CH2]CCC`, the growth in experiment [1] was -86.2% (active); in [2], -52.7% (active); in experiment [3] it was -88.7% (active); in [4] it was -94.7% (active); in experiment [5], -83.3% (active); in experiment [6] it was -53% (active). The growth in experiment [7] is -96% (active); in [8] it was -86% (active); in [9] it was -95.2% (active); in experiment [10], -16.8% (active); in experiment [11], -79.8% (active); in experiment [12], -81.7% (active). For the same molecule, the growth in [13] was -97.3% (active); in [14] it was -97.3% (active); in experiment [15] it was -85.4% (active); in [16], -84.1% (active); in [17], -91.1% (active); in experiment [18], -73.3% (active).
For `Nc1ccccc1-c1ccc([N+](=O)[O-])cc1`, the growth in experiment [1] was 68.7%; in experiment [2] it was 87.6%; in experiment [3] it was 57%; in [4], 53.1%; in [5], 33.6%; in [19], 63.3%. Also, the growth in experiment [7] was 46.7%; in [8], 23.8%; in experiment [9], 59.3%; in [10], 15.5%; in experiment [11], 111%; in [12] it was 67%. The growth is 111% in experiment [13]; 49.4% in experiment [14]; 44.2% in experiment [15]; 52.8% in [16]; 78.9% in experiment [20]; 44.7% in experiment [17]. The growth in experiment [18] was 47.8%.
Turning to `O=C(/C=C/c1ccccc1)CC(c1ccccc1)N1CCOCC1` (stereo not given), the growth was 96.6% in experiment [1]; 99.5% in experiment [2]; 121% in experiment [3]; 102% in experiment [4]; 106% in experiment [5]; 63% in experiment [19]. The growth in experiment [7] is 4.06% (active); in experiment [8], 76.3%; in experiment [9], 91.3%; in experiment [10], 49.9%; in [11] it was 138%; in experiment [12] it was 60.3%. Further, the growth in experiment [13] was 102%; in experiment [14], 97.3%; in [15], 98.7%; in experiment [16], 69.3%; in [20], 98.8%; in experiment [17] it was -35% (active). The growth in experiment [18] was 61.5%.
Consider `CC(=O)NCCSC(=O)C(=O)SCCNC(C)=O`, for which the growth in experiment [1] is 109%; in experiment [2] it was 103%; in experiment [3] it was 144%; in experiment [4], 107%; in experiment [5], 114%; in [6], 125%. Further, the growth in experiment [7] is 95.5%; in experiment [8], 122%; in experiment [9] it was 116%; in [10], 95.6%; in experiment [11] it was 138%; in [12], 107%. Besides, the growth in experiment [14] was 109%; in [15], 102%; in experiment [16], 97.5%; in [17], 106%; in experiment [18], 119%.
For the molecule `CC(=O)Nc1ccc2c(c1)Cc1c(F)c(F)c(F)c(F)c1-2`, the growth is 25.2% in [1]; 76.5% in experiment [2]; 81.9% in experiment [3]; 107% in [4]; 65.8% in experiment [5]; 23.2% in experiment [6]. Besides, the growth in experiment [7] was 75.3%; in experiment [8] it was 105%; in experiment [9], 96.4%; in [10], 104%; in [11] it was 113%; in experiment [12], 75.1%. For the same molecule, the growth in [14] is 91.9%; in experiment [15], 90.5%; in experiment [16], 87.7%; in [17], 114%; in [18], 83.4%.
With `O=c1[nH]c(=O)n(C2CC(O)C(CO)O2)cc1C(F)(F)F` (stereo not given), the growth in [1] was -5.01% (active); in [2], 57%; in [3], 76%; in experiment [4], 33.1%; in experiment [5], 19.2%; in [6], -12% (active). The growth in [7] is 12.7%; in experiment [8], 69.2%; in experiment [9] it was 6.03% (active); in experiment [10] it was 62.4%; in experiment [11] it was 51.4%; in [12], 102%. The growth in experiment [14] is 30.7%; in experiment [15], 6.84% (active); in experiment [16], 8.46% (active); in experiment [17], 15.8%.
